# M4 ag: agonists of human muscarinic M4 receptor (CHRM4). P08173. AID 624127. CHO-K1 hM4/Gqi5, Fluo-8 calcium fluorescence; vehicle 0%, full acetylcholine response 100%. 360,000 tested, 0.14% active. activation, % at 3 µM;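 active = activation above the run mean over all test wells plus 3 SD, cut at about 32% in these data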;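 also: peak over basal fluorescence ratio per well then scaled between controls; 0% = DMSO wells and 100% = acetylcholine at EC100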
# Target sequence (P08173 whole entry, looked up): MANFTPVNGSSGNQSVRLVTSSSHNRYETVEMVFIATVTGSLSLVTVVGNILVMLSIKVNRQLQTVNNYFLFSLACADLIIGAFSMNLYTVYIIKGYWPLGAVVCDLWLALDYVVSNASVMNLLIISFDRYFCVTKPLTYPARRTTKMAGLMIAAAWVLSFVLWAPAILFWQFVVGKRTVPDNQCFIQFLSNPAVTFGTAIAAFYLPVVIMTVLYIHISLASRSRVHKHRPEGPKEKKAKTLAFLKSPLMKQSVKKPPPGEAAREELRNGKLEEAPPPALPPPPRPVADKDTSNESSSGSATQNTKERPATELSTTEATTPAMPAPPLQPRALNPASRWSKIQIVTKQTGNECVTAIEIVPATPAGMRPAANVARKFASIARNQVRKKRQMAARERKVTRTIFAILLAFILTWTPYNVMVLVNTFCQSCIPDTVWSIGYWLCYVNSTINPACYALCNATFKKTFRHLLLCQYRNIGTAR
# CHO-K1 Ca ag: nonselective activator or artifact in parental CHO-K1 cells; 360,000 tested, 0.48% active; Fluo-8 calcium fluorescence; scaled to maximal ATP response, vehicle zero; activation, % at 3 µM; AID 602248; in the data active = activation above about 15%;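 also: untransfected CHO-K1 host cells lacking M1 receptor as counterscreen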
# CHRM4 antagonist: antagonists of human muscarinic M4 receptor (CHRM4); P08173; CHO-hM4 cells, ACh EC80, Fluo-8 calcium fluorescence; inhibition, % at 3 µM; 360,000 tested, 0.73% active; AID 624125;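 active = inhibition above its plate's cutoff, the mean inhibition of sample wells plus 3 SD, cut at about 27% in these data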;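 also: 0% = acetylcholine EC80 with DMSO and 100% = DMSO without agonist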
# M4 PAM: potentiates acetylcholine response at human M4 receptor. P08173. CHO-K1 hM4/Gqi5, Fluo-8 calcium fluorescence, ACh EC20; 0% = ACh EC20, 100% = maximal ACh. activation, % at 3 µM. 360,000 tested, 0.4% active. AID 624126;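 active = activation above its plate's cutoff, the mean activation of sample wells plus 3 SD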
# M1 PAM parental: nonselective activator or artifact in parental CHO-K1 calcium assay | ATP EC20, Fluo-8 calcium fluorescence; 0% at ATP EC20, 100% at ATP max | activation, % at 3 µM | 360,000 tested, 0.02% active | AID 602247;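 active = activation above the run cutoff, the mean activation of all test compounds plus 3 SD, cut at about 40% in these data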;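 also: peak over basal fluorescence ratio in a 140 s read after ATP addition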
# CHO-K1 Ca antag: M1 antagonist counterscreen hit in parental CHO-K1 cells. ATP-induced calcium, Fluo-8 fluorescence. inhibition, % at 3 µM. 360,000 tested, 0.6% active;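 active = inhibition above a per-plate cutoff, the plate's mean sample inhibition plus 3 SD, cut at about 24% in these data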;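 also: 0% = DMSO plus EC80 ATP and 100% = DMSO alone without ATP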
# * = called active by the depositor. Hits are enriched below; roughly 2% of the tested compounds scored in any of these assays.
SMILES,M4 ag,CHO-K1 Ca ag,CHRM4 antagonist,M4 PAM,M1 PAM parental,CHO-K1 Ca antag
CCN1/C(=C\c2ccc3cc(C)ccc3[n+]2CC)Sc2cc(C)c(C)cc21,8,18*,20,-9,-4,35*
COc1ccc(/C=C2\SC(=O)NC2=S)cc1OC,33*,21*,20,-28,12,11
CN1CCN(c2ncnc3c2ncn3[C@H]2CN(Cc3ccncc3)C[C@@H](CO)O2)CC1,1,0,-6,0,2,7
C=CCNc1nc2c(c(=O)n(C)c(=O)n2C)n1CCCCCC,3,2,4,-1,2,12
NCCC(=O)N1c2ccccc2Sc2ccccc21,2,1,6,-9,7,-8
CN(CCO)c1ccc2c(c1)OC[C@H](Cc1ccccc1)NS2(=O)=O,4,1,-4,4,11,-6
Cc1cccc(NC2=C(C#N)C(=O)NC3(CCCC3)S2)c1,0,1,-26,15*,10,-19
CCN(CC)c1ccc(C=C2C(=O)OC3(CCCCC3)OC2=O)cc1,0,1,-3,9,13,-3
COC(=O)CSCC(=O)Nc1nnc(-c2cccc(C)c2)s1,1,1,3,0,-4,6
COc1ccc(-c2nn(-c3ccccc3)cc2CN(C)CCn2ccnc2C)c(F)c1,3,1,-3,-14,17,-15
COc1ccc(/C=C/CN2CCCC(CCC(=O)NCc3ccc(F)c(F)c3)C2)cc1 (centres undefined),2,0,71*,-22,1,0
CCN(CC)CCNC(=O)c1ccc(NC(=O)c2cccc(S(=O)(=O)N3CCc4ccccc43)c2)cc1,0,5,61*,-17,5,8
CCCCn1nc(C(=O)Nc2ccc3c(c2)OCO3)c2ccccc2c1=O,5,-1,7,4,-8,-3
O=C(NCc1ccco1)c1ccccc1NS(=O)(=O)c1cccs1,1,19*,0,5,16,2
O=C(Nc1ccccc1)N1CCCC1c1cccs1 (centres undefined),19,4,9,-7,8,-2
CC(C)Cc1nc(SCC(=O)NCC2CCCO2)c2c(=O)n(C)c(=O)n(C)c2n1 (centres undefined),1,2,-10,9,16,-5
CCCCN(C1CCS(=O)(=O)C1)S(=O)(=O)c1ccc(OC)cc1 (centres undefined),1,2,3,-3,-5,-2
CCOC1=C2[C@@H](CN(S(=O)(=O)c3ccc(C)cc3)[C@H]2c2ccccc2Cl)[C@H]2C(=O)N(C(C)(C)C)C(=O)[C@H]2C1,-2,0,-1,11,4,27*
S=C1NC[C@H](Cc2ccccc2)N1CCCCC1CCCCC1,1,1,4,1,9,-12
COc1ccc(-c2nc(N3CCCCCC3)sc2C(=O)c2ccccc2)cc1,13,4,33*,-12,4,52*
O=C(NCC(Cl)c1ccc2ccccc2c1)c1c(F)cccc1F (centres undefined),10,20*,6,-12,7,7
Clc1ccc(C(c2ccccc2)N2CCN(c3ccccn3)CC2)cc1 (centres undefined),-2,5,7,-20,-1,4
COc1cc(-c2cc(NC=O)c3ncc(-c4cccc(C(F)(F)F)c4)n3c2)cc(OC)c1OC,3,1,0,10,18,-3
CCN1CCCC1CNC(=O)C1CCN(C(=O)c2cc3sccc3n2Cc2ccc(F)cc2)CC1 (centres undefined),2,0,-6,-6,8,5
O=C(Nc1ccc(Cl)c(Cl)c1)Oc1ccc(NC(=O)c2ccco2)cc1,9,4,22,-10,-6,34*
SMILES,M4 ag,CHO-K1 Ca ag,CHRM4 antagonist,M4 PAM,M1 PAM parental,CHO-K1 Ca antag
O=C(/C=C/c1ccc(Cl)c([N+](=O)[O-])c1)Nc1cccc(NC(=O)c2ccco2)c1,13,7,17,-14,-14,28*
O=C1c2ccccc2C(=O)N1CCCc1nc2ccccc2c(=O)n1CCCn1ccnc1,5,0,3,-2,-1,30*
CCCN1C(=O)CC(Sc2ncccc2C(=O)O)C1=O (centres undefined),1,0,7,-2,-18,16
COc1ccc(-c2c(C)oc3c(CN4CCOCC4)c(O)ccc3c2=O)cc1OC,0,1,-1,-4,5,-6
COc1ccc(C2=NOC(C)(c3nnc(-c4ccc(Cl)cc4)o3)C2)cc1 (centres undefined),1,0,-14,-4,18,-18
CC(C)OCCCN(C)C1CCN(S(=O)(=O)c2ccc(-c3cc(C(F)(F)F)no3)s2)CC1,7,2,53*,-21,-9,-1
CCN1CCN(c2ncnc3scc(-c4ccc(C)c(C)c4)c23)CC1,1,0,27*,-16,-6,-3
CCOC(=O)N1CCN(C(=O)c2ccc(NC(=O)c3ccc(C)cc3)cc2)CC1,0,-1,-11,31*,18,-14
COc1cc(C(=O)Nc2ccc(Oc3ncnc4sc(-c5ccccc5)cc34)cc2)cc(OC)c1OC,1,0,9,12,-6,-3
CCN(CC)S(=O)(=O)c1ccc(C(=O)NCCOC(=O)c2ccc(F)cc2F)cc1,8,8,6,-10,9,-15
Cc1csc(C(=O)O)c1NC(=O)c1ccc(F)cc1,1,-1,-13,0,-10,7
CC(=O)N1CCOc2ccc(S(=O)(=O)NCC3CCC(C(=O)NCCC(C)C)CC3)cc21 (centres undefined),3,2,3,16*,-14,-17
C=C1CC(Cn2cc(Br)c(=O)[nH]c2=O)(c2ccc(-c3ccccc3)cc2)OC1=O (centres undefined),6,0,46*,-7,-16,11
N#Cc1c(SCC(N)=O)nc(-c2ccccc2)c2c1CCCC2,-1,0,0,-4,21,-11
COc1ccc(CCn2nnnc2C(CC(C)C)N2CCN(c3ncccn3)CC2)cc1OC (centres undefined),0,-1,-8,5,-12,37*
COc1ccccc1NC(=O)Nc1nnc(CC(=O)Nc2cccc(C)c2)s1,2,1,7,2,17,-3
COc1ccc(OCc2nn3c(-c4cccc(OC)c4)nnc3s2)cc1,2,0,-13,21*,20,-11
Cc1nc2ccccc2c(=O)n1NC(=O)CCC(=O)O,1,1,-3,4,11,-11
CCNc1ccc(S(=O)(=O)N2CCOCC2)cc1NCC(=O)Nc1cccc(Br)c1,20,13,-6,-1,12,14
Cc1oc2c(CN3CCCCC3)c(O)ccc2c(=O)c1-c1ccc(Br)cc1,0,0,30*,-14,-2,-7
Cc1ccc(CNC(=O)CCC(=O)Nc2nnc(C3CCCCC3)s2)cc1,1,0,8,-5,2,-4
OCCC1CN(Cc2cccc3c2OCO3)CCN1C1CCCCC1 (centres undefined),1,0,2,-4,11,9

# Screening data deposited in PubChem by The Scripps Research Institute Molecular Screening Center.
